This note sets out measurements from PubChem BioAssay AID2284345 (EPA ToxCast).

As a reminder, the AC50 is the concentration at which the activity in the assay is half-maximal.

Structures are written as SMILES. Results filed as inconclusive are left out. Active and inactive are the calls of the source. The calls were made as follows: active = hit-call score of the fitted dose curve at least 0.9, where 1 is the maximum; inconclusive = response in the unintended direction; inactive = score below 0.9.

This assay has as its system zebrafish Glucocorticoid Receptor (GR), gene 553740. The assay is described as follows: ATG_zfGR_EcoTox2: Attagene TRANS-FACTORIAL EcoTox-2 HepG2 Assay for zebrafish Glucocorticoid Receptor (GR). How it is done: ATG_EcoTox2 is a cell-based, multiplexed assay created by modifying the existing Attagene TRANS-FACTORIAL system to include a panel of nuclear receptors from some or all the following species: human (Homo sapiens), african clawed frog (Xenopus laevis), rainbow trout (Oncorhynchus mykiss), japanese medaka (Oryzias latipes), and zebrafish (Danio rerio). The ECOTOX2-FACTORIAL format uses HepG2, a human liver cell line, with measurements taken at 24 hours after chemical dosing in a 24-well plate. ATG_zfGR_EcoTox2 is one of 29 assay components calculated in the ATG_EcoTox2 assay. It is designed to make measurements of mRNA induction, a form of inducible reporter, as detected with fluorescence intensity signals by Reverse transcription polymerase chain reaction (RT-PCR) and Capillary electrophoresis technology.The assay endpoint ATG_zfGR_EcoTox2 was analyzed in the positive analysis fitting direction relative to DMSO as the negative control and baseline of activity. Using a type of inducible reporter, measures of mRNA for gain-of-signal activity can be used to understand the reporter gene at the transcription factor-level as they relate to the gene for glucocorticoid receptor. Furthermore, this assay endpoint can be referred to as a primary readout, because this assay has produced multiple assay endpoints where this one serves a reporter gene function. To generalize the intended target to other relatable targets, this assay endpoint is annotated to the nuclear receptor intended target family, where the subfamily is steroidal.
Human liver HepG2 cells are transiently transfected with multiple reporter transcription units (MRTUs) in 6-well plates using FuGene 6 reagent (Roche; 3 ml FuGene/1 mg DNA). The MRTU constructs are regulated by a cis-regulating element (promoter). Each RTU expresses a GAL4-UAS that regulates the transcription of a nearby target reporter gene sequence. A major difference between the CIS and TRANS system is that in CIS activities of endogenous TFs are measured, whereas the TRANS assay evaluates changes in activities of exogenous, chimeric NR-Gal4 proteins. […] At the end of 24 hour incubation, total RNA was isolated using TriZol reagent (Invitrogen). The isolated RNA is then reverse-transcribed using oligo(dT) primer and Mo-MLV reverse transcriptase (Invitrogen) with DNAse I (Ambion) treatment for 30 min. The one-tenth of the produced cDNA was amplified by PCR using Taq DNA polymerase (Invitrogen) and two reporter sequence-specific primers. The PCR products were fluorescently labeled by primer extension with 6-arboxyfluorescein (6-FAM) 5'-labeled reporter sequence-specific primer (2 min at 95 C, 20 s at 68 C and 10 min at 72 C) and these products were digested with 5U of HpaI (New England Biolabs) for 2h at 37 C. The fragments were purified using Qiaquick PCR columns (Qiagen), analyzed on an ABI 3130xL genetic analyzer (Applied Biosystems) with peak positions identified by using a set of X-rhodamine (ROX)-labeled MapMarker1000 molecular weight standards (BioVentures). The raw capillary electrophoresis data was processed using Attagraph software (Attagene).
Regarding `Cc1c(C)c2c(c(C)c1O)CCC(C)(COc1ccc(CC3SC(=O)NC3=O)cc1)O2` (configuration not stated), the compound was classed as inactive.
In the case of `Cc1ccc(C)c(OCCCC(C)(C)C(=O)O)c1`, the call was inactive.
As to `C[C@@H]1C[C@H]2[C@@H]3CCC4=CC(=O)C=C[C@]4(C)[C@@]3(F)[C@@H](O)C[C@]2(C)[C@@]1(O)C(=O)COP(=O)(O)O`, the AC50 is 4.57 nM (active).
`CC(C)(Oc1ccc(Cl)cc1)C(=O)O`: the outcome was inactive.
On the same count and under the same terms, the value for `CN(CCOc1ccc(CC2SC(=O)NC2=O)cc1)c1ccccn1` (configuration not stated) was “inactive”; that for `C[C@]12C=CC(=O)C=C1CC[C@@H]1[C@@H]2C(=O)C[C@@]2(C)[C@H]1CC[C@]2(O)C(=O)CO` was “inactive”; that for `CC(C)OC(=O)C(C)(C)Oc1ccc(C(=O)c2ccc(Cl)cc2)cc1` was “inactive”.
